In article PMC10726135, “HNF4α isoforms regulate the circadian balance between carbohydrate and lipid metabolism in the liver”:
In all, about 18,000 sequences were measured (“log2 normalized intensity”: median about 0.39, highest 2% from about 6.6 on). The sample as a whole holds a higher share of the highest values than the screen did.

What follows are sequences tested against T1, HNF4alpha2 (COS-7 nuclear extract) (Homo sapiens, UniProt P41235 1-474) (assay: protein-binding microarray; COS-7 nuclear extract on double-stranded Agilent 4x180k PBM; binding buffer, salt, pH and temperature not given in the material; high values mean tight binding). Details: chain copies: 2; label: 3' end of strand 1 on the slide; dsDNA, one strand shown.
T1 sequence: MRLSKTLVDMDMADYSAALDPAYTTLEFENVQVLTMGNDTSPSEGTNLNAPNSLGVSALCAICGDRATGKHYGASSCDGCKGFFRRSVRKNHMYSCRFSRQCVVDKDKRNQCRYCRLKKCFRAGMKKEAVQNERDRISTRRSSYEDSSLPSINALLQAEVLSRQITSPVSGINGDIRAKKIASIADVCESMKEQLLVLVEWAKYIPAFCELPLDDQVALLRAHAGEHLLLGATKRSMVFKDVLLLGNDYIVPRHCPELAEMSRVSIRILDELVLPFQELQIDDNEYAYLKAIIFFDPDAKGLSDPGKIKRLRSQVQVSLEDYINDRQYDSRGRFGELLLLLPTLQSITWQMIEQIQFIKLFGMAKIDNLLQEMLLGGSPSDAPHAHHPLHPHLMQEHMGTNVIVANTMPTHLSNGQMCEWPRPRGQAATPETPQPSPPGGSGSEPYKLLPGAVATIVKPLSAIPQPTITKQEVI
In short: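 Using CaPO4, COS-7 cells were transiently transfected with a human HNF4α isoform expression vector, and their nuclear extracts were applied to a custom Agilent SurePrint G3 4x180k double-stranded oligonucleotide array (~60 nt; ~44,000 test sequences in quadruplicate). Bound HNF4α was imaged at 2-µm resolution with an Agilent G2565CA scanner. Agilent software supplied the background-corrected, normalized gProcessedSignal that serves as the binding signal.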

| Sequence | binding signal [log2 normalized intensity] |
| --- | --- |
| CCCAGGTCACCCACAACCTACCCTTTGCCCGCCTAGGGAGATTAGAGTATCGGTCGA | 3.99 |
| AGCTGTGTGCTCCTGTAGAATGACCCCCTGGCCTAGGGAGATTAGAGTATCGGTCGA | 5.17 |
| TCAAATATTTGGATAATGTGCCCTTTGTACGCCTAGGGAGATTAGAGTATCGGTCGA | 6.6 |
| TGGAGCATGACCCTTTGCAGGTGGGAGAGGGCCTAGGGAGATTAGAGTATCGGTCGA | 0.139 |
| CAGCAGACTCAGAAAAATATGTGGACTTCAGCCTAGGGAGATTAGAGTATCGGTCGA | 2.49 |
| ATGACTCCAAAGTTCAAACTCTGAAAGCACGCCTAGGGAGATTAGAGTATCGGTCGA | 2.34 |
| CATCTGAACTCTTCATGGACTCCTCTTATCGCCTAGGGAGATTAGAGTATCGGTCGA | 1.6 |
| TATCTTGTGACCTTTGACTCATTATCCCCCGCCTAGGGAGATTAGAGTATCGGTCGA | 6.24 |
| GTCCAAAGGTCAGCAAGCCTGGAGTTCTGAGCCTAGGGAGATTAGAGTATCGGTCGA | 4.22 |
| GCCACGGTCAGCAATGTGGACTTTGTCCTGGCCTAGGGAGATTAGAGTATCGGTCGA | 9.67 |
| CGAACCTGTCTCCAGAGGACTTGCGGTGTTGCCTAGGGAGATTAGAGTATCGGTCGA | 0.482 |
| GGGCATGGACTTTGGAATTAAGGAGATTTGGCCTAGGGAGATTAGAGTATCGGTCGA | 4.96 |
| GGACTTTGGCCTTACTTGGCCTGTTTGCTGGCCTAGGGAGATTAGAGTATCGGTCGA | 5.51 |
| CTCCAGGGCACTGCCCTTTGGAACCTGCCCGCCTAGGGAGATTAGAGTATCGGTCGA | 5.54 |
| GCACTGATAAGCGTATTTCAACCTTTGATCGCCTAGGGAGATTAGAGTATCGGTCGA | 7.8 |
| CCCTCCTCCTTTTTTTCCCCTCCCTCAGCTGCCTAGGGAGATTAGAGTATCGGTCGA | 3.64 |
| TATCTTCGTATAGAAACAAGACAGAATGATGCCTAGGGAGATTAGAGTATCGGTCGA | -0.775 |
| TCTCTGGGTCAAAGGTCATCGCACCGGCAGGCCTAGGGAGATTAGAGTATCGGTCGA | 7.15 |
| ACCAAGGGTCATGCTGGTCTCCTTGCCCCAGCCTAGGGAGATTAGAGTATCGGTCGA | 1.74 |
| CTGCCAAAGCTCACAGATGTGGAATGAAACGCCTAGGGAGATTAGAGTATCGGTCGA | -0.0699 |
| CACTCAATGCAGCAGCATTGGACCCTCCCAGCCTAGGGAGATTAGAGTATCGGTCGA | 5.46 |
| TGAGTAGTGTACGTTGTACCCCACAGGTATGCCTAGGGAGATTAGAGTATCGGTCGA | 2.94 |

| Sequence | binding signal [log2 normalized intensity] |
| --- | --- |
| TTATCATGTGGTATTAACATGTAAATATGAGCCTAGGGAGATTAGAGTATCGGTCGA | 1.69 |
| CAATGCCCCAGAAAGCCAGCAGGGGCTGCTGCCTAGGGAGATTAGAGTATCGGTCGA | -0.844 |
| GACTCATCTCCAAACGAGACTTTGGACTTTGCCTAGGGAGATTAGAGTATCGGTCGA | 8.97 |
| GGAACCCCACCCCCACGCCCCCCAGCGGAAGCCTAGGGAGATTAGAGTATCGGTCGA | 7.16 |
| GAAGGAGCACCAATGACCTTTGACCCTTCTGCCTAGGGAGATTAGAGTATCGGTCGA | 11.1 |
| GTCCCAGGGCAAAGGTCACCAGCTAAGCTGGCCTAGGGAGATTAGAGTATCGGTCGA | 5.83 |
| AGATGGTCTCAGGTGGAGATAAGGAATTTGGCCTAGGGAGATTAGAGTATCGGTCGA | -0.171 |
| TTCGGTGCTGACCTTTGTTCACATTTGTGCGCCTAGGGAGATTAGAGTATCGGTCGA | 5.06 |
| TGATGACTTTTGACCCCAGGGGAAACTCCAGCCTAGGGAGATTAGAGTATCGGTCGA | 3.99 |
| ACAGGAGATCAGATGGGGTGAACTTTGGACGCCTAGGGAGATTAGAGTATCGGTCGA | 8.41 |
| AGCAGGCAGAGGTCAATGTCCACACCCCAGGCCTAGGGAGATTAGAGTATCGGTCGA | 4.6 |
| ATGTGGTCAAAACTTTGTTTGAGTTCCAAAGCCTAGGGAGATTAGAGTATCGGTCGA | 1.07 |
| GATAAGCGTATTTCAACCTTTGATCTATAAGCCTAGGGAGATTAGAGTATCGGTCGA | 5.94 |
| CATGCTCCCCACCCCCAACTTCCCCAACCCGCCTAGGGAGATTAGAGTATCGGTCGA | 6.67 |
| CGCTCTGAGTGACCTTTCACCCGCGCCCAGGCCTAGGGAGATTAGAGTATCGGTCGA | 5.48 |
| CAAATTGCTGACTTTCTGTGTCTTGGCAGTGCCTAGGGAGATTAGAGTATCGGTCGA | 1.59 |
| AGCCTTATTCTTTGATCTCTTATCACCCTGGCCTAGGGAGATTAGAGTATCGGTCGA | 1.86 |
| TTCCAGGGATGTTTGGCAGCTGAGGATTGTGCCTAGGGAGATTAGAGTATCGGTCGA | 1.61 |
| CTTCGTCCTGAGCAGTCCCTTCCCCCCTCCGCCTAGGGAGATTAGAGTATCGGTCGA | 5.36 |
| GATGATCATGGCTCACTGCACCTTGACCTCGCCTAGGGAGATTAGAGTATCGGTCGA | 7.34 |
| CCTGACCCCCAGTGGAATGTGCCCTTTGACGCCTAGGGAGATTAGAGTATCGGTCGA | 4.95 |
